An excerpt weighted towards active compounds, which were near 12% of everything screened.
Sfp PPTase inh – Sfp phosphopantetheinyl transferase inhibition; Q9F4F7; Biochemical Sfp PPTase activity, qHTS; Potency, µM, usual class: inhibitors; hit rate 3.5% among 310,000; AID 1490;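 further: the enzyme is Sfp with the accession as filed and its product quenches rhodamine fluorescence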
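Sfp 15 nM + cpd, 15 min RT; start w/ rhodamine-CoA 5 uM, BHQ-2-YbbR 12.5 uM (final); 50 mM Hepes pH 7.6, 10 mM MgCl2, 0.01% NP-40, 0.01% BSA; read 525/598 nm at 0 and 30 min.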
PLK1 PBD inh – PLK1 (human) polo-box domain binding inhibition; P53350; Plk1 PBD binding of FITC phosphopeptide, fluorescence polarization; hit rate 2.8% among 360,000; Potency, µM, actives largely listed as inhibitors; further: series mostly up to about 57 µM; nearly all actives have a fitted effect of over 65% in size
BAZ2B block – inhibitors of human BAZ2B bromodomain | hit rate 4.4% among 360,000 | AlphaScreen BAZ2B-H3K14Ac peptide displacement | Potency, µM (titrated, usually from 114 µM), usual class: inhibitors | Q9UIF8; further: nearly all actives have a fitted effect of over 60% in size
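Multi-concentration screen (max 110 uM) measuring displacement of acetylated histone H3 peptide from BAZ2B by AlphaScreen, using 50 nM protein, 50 nM peptide and 10 ug/mL streptavidin donor plus Ni-chelate acceptor beads.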
G9a inh – G9a (human) methyltransferase inhibition. Q96KQ7. G9a H3K9 monomethylation, AlphaScreen, 2 h. Potency, µM (top dose mostly 102 µM), usual class: inhibitors. hit rate 8.8% among 350,000; further: nearly all actives have a fitted effect of over 75% in size
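AlphaScreen read-out: biotin-H3K9 peptide (500 nM) methylation by 20 nM enzyme with 20 uM SAM, 2 h at room temperature after 15 min compound preincubation; anti-monomethyl H3K9 antibody plus donor/acceptor beads, 10 min dark.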
HP1b chromo inh – blocks HP1-beta chromodomain binding to methylated histone tails | P83916 | AlphaScreen HP1-beta / biotin-H3K9me3 peptide binding | Potency, µM (series often up to 114 µM), usual class: inhibitors | hit rate 0.56% among 390,000; further: nearly all actives have a fitted effect of over 70% in size
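HP1-beta protein (50 nM final) preincubated 30 min at room temperature with biotinylated H3(1-18)K9me3 peptide (50 nM) in PBS pH 7.4, 0.01% Tween-20, then compound added for 30 min. AlphaScreen streptavidin donor/nickel chelate acceptor beads (10 ug/mL final), 30 min dark, luminescence read.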
JMJD2A Tudor – inhibitors of human JMJD2A Tudor domain | AlphaScreen JMJD2A-Tudor / H3K4me3 peptide binding | hit rate 4.4% among 390,000 | O75164 | Potency, µM (top dose mostly 114 µM), usual class: inhibitors; further: nearly all actives have a fitted effect of over 50% in size
Target sequence (O75164 whole entry, looked up, the tested form may be a part): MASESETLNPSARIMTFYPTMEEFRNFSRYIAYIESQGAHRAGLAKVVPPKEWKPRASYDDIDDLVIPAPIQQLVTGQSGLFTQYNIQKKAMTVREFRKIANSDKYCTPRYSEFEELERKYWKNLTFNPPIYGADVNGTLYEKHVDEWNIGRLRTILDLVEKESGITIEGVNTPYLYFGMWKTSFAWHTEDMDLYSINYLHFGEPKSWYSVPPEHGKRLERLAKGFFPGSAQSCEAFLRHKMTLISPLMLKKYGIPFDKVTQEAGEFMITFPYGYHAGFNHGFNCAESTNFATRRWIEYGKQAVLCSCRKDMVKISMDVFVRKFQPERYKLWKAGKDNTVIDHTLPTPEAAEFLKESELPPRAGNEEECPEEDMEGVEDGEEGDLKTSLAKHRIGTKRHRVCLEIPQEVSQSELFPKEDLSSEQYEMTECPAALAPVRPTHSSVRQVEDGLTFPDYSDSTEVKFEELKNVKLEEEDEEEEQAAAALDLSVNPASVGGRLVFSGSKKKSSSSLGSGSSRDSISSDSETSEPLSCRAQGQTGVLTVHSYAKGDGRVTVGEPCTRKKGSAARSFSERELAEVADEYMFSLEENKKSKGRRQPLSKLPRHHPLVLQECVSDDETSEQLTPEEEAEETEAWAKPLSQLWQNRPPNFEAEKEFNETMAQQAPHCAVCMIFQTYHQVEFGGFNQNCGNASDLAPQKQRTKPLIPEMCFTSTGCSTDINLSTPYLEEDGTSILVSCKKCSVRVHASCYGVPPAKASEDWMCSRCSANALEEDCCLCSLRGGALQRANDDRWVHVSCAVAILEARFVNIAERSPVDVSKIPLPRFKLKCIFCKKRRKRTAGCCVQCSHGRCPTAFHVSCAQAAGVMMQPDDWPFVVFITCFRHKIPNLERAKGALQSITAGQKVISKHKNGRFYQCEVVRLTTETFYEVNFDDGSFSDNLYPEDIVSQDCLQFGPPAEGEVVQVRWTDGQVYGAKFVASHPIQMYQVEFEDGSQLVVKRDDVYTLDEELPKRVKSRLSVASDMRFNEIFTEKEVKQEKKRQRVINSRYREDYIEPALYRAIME
Each line names hits and unclear results; the compound was inactive in the other large screens. The call rests on the fitted dose curve; in most records, active means well fitted curve in the direction sought with a large enough effect; inconclusive means small, poorly fitted or top-dose-only effect, or another doubt; inactive means no such curve, though single readings can be large; an effect the other way counts as inactive or inconclusive.

CCc1ccc(CNC(=O)C(CC)n2nc(C)c3c(C)n(-c4ccccc4)nc3c2=O)cc1 (stereo unspecified)	none (no result: Sfp PPTase inh, PLK1 PBD inh)
Cc1cccc(-n2ccnc2SCC(=O)N2CCCc3ccccc32)c1C	BAZ2B block 50µM, G9a inh inconclusive, JMJD2A Tudor inconclusive
Cc1ccc(CNC(=O)c2ccc(S(=O)(=O)N3CCCCCC3)cc2)cc1	none (no result: Sfp PPTase inh, BAZ2B block, G9a inh, HP1b chromo inh, JMJD2A Tudor)
COCCNc1ncnc2ccc(-c3cccc(OC)c3)cc12	none (no result: PLK1 PBD inh, BAZ2B block, HP1b chromo inh, JMJD2A Tudor)
O=C(NC(=S)Nc1ccc(N2CCOCC2)cc1)c1ccc(Cl)cc1	G9a inh inconclusive
COc1ccccc1NC(C)=O	none (no result: BAZ2B block)
CN1/C(=C\C=C2/C(=O)Oc3ccccc3C2=O)C(C)(C)c2ccccc21	BAZ2B block inconclusive, G9a inh inconclusive
CCOc1cc(N2CCOCC2)c(OCC)cc1NC(=O)c1c(-c2ccccc2Cl)noc1C	BAZ2B block 39.8µM, G9a inh 35.5µM, HP1b chromo inh inconclusive, JMJD2A Tudor 44.7µM
O=S(=O)(CCc1ccccc1)CS(=O)(=O)CCc1ccccc1	none (no result: Sfp PPTase inh, BAZ2B block, G9a inh)
COc1ccc(OCC(O)CNS(=O)(=O)c2ccc(NC(C)=O)cc2)cc1 (stereo unspecified)	none
C=CCn1c(-c2ccc(OC)c(OC)c2)cs/c1=N\c1ccccn1	Sfp PPTase inh 17.8µM, PLK1 PBD inh inconclusive, BAZ2B block inconclusive, G9a inh 3.55µM, HP1b chromo inh inconclusive
CCCNS(=O)(=O)c1cc(-c2nnc3c4ccccc4c(C)nn23)ccc1OC	none (no result: Sfp PPTase inh, PLK1 PBD inh)
CCN(CC)C(=O)CN1C(=O)/C(=C/c2ccccc2)SC1=S	PLK1 PBD inh 27µM
COc1cc(C(C2C(=O)CC(C)(C)CC2=O)C2C(=O)CC(C)(C)CC2=O)ccc1O	Sfp PPTase inh 56µM, PLK1 PBD inh inconclusive
Cc1ccc(OCCOC(=O)c2nc3nccc(C)n3n2)cc1	PLK1 PBD inh 26.7µM
COc1ccc(OC)c(S(=O)(=O)N2CCN(C(=O)c3cc(C4CC4)nn3-c3ccccc3)CC2)c1	G9a inh inconclusive (no result: Sfp PPTase inh)
CCCCCC(=O)Nc1cccc(C2=NOC3(C2)C[C@H](C(N)=O)N(C(=O)c2ccccc2)C3)c1 (stereo partly specified)	none
O=C(NCc1cc([N+](=O)[O-])ccc1O)c1cccnc1Sc1ccccc1	BAZ2B block inconclusive
Cc1ccc(-n2c(-c3cc(-c4ccco4)[nH]n3)n[nH]c2=S)c(Br)c1	Sfp PPTase inh 50µM, BAZ2B block inconclusive, G9a inh 5.6µM
Cc1cccc(-n2c(=O)c3c4c(sc3n3cnnc23)CCCC4)c1	none (no result: Sfp PPTase inh, PLK1 PBD inh)
O=C(C1=C(O)C(=O)N(CC2CCCO2)C1c1ccccc1F)c1ccco1 (stereo unspecified)	G9a inh 39.8µM
O=C(O)Cc1ccc(O)c(O)c1	Sfp PPTase inh 40µM, G9a inh 0.24µM, HP1b chromo inh inconclusive, JMJD2A Tudor 56µM
c1ccc(C2=Nc3ccccc3NC(c3ccccc3)C2)cc1 (stereo unspecified)	G9a inh 35.5µM
CCCCC(=O)N(C)c1c(CC)nc2c(OCc3ccc(C(F)(F)F)cc3)cccn12	none (no result: Sfp PPTase inh, BAZ2B block, G9a inh, HP1b chromo inh, JMJD2A Tudor)
CCS(=O)(=O)N1CCN(C(=O)c2cccc(OC)c2)CC1	none (no result: BAZ2B block)
CCCCCN1C(C(=O)c2ccccc2)=C(NC(=O)c2ccc(OC)cc2)c2ccccc2S1(=O)=O	none (no result: Sfp PPTase inh, PLK1 PBD inh)
COc1ccc(Cc2n[nH]c(=S)n(N)c2=O)cc1	Sfp PPTase inh 56µM, G9a inh inconclusive
COc1ccc(Cn2c(C)nc3c(c2=O)c2nc4ccccc4nc2n3Cc2ccco2)cc1	PLK1 PBD inh 7.52µM, HP1b chromo inh inconclusive, JMJD2A Tudor inconclusive (no result: Sfp PPTase inh, BAZ2B block, G9a inh)
CCCCn1c(SCC(=O)NCc2ccco2)nc2c(sc3ccccc32)c1=O	Sfp PPTase inh inconclusive
CC(C)(C)OC(=O)N1CCC(c2c(C(=O)NCC3CCN(C4CCCC4)C3)cnn2-c2ccccc2Cl)CC1 (stereo unspecified)	G9a inh 71µM
O=c1cc(-c2ccccc2)n(S(=O)(=O)c2ccc3ccccc3c2)o1	PLK1 PBD inh inconclusive, JMJD2A Tudor 44.7µM (no result: Sfp PPTase inh, BAZ2B block, G9a inh)
CCc1ccc(OCCCCn2c(CCNC(=O)C3CCCCC3)nc3ccccc32)cc1	none (no result: Sfp PPTase inh, PLK1 PBD inh, BAZ2B block, G9a inh)
CCCCn1c2c(c(=O)n(C)c1=O)C(CC(=O)OCC(=O)Nc1cccc(C(F)(F)F)c1)C(=O)N2 (stereo unspecified)	G9a inh 32µM

Compound activity deposited in PubChem by National Center for Advancing Translational Sciences (NCATS).
